Hit rate of the full screen: of about 5,500 compounds, about 2,000 (36%) were called active. Another 18% or so got no clear call; they are omitted. Cut-off read from the data, not from the text of the source: active = normalized growth mostly below about 0.91 (no sharp cut-off); inconclusive = no clear call, values can overlap the other calls; inactive = mostly above about 0.92. Some of the results follow.
Test: chemical genetic growth profiling, strain panel (AID 1159580);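 note: tested at 20 µM; growth read once vehicle control cultures reached saturation at 30 °C; 1 = growth at the plate median or of vehicle wells; lower values mean less growth of the strain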
Conditions: growth OD

Measured: normalized growth

COc1cc2c(cc1OC)C1Cc3ccc(OC)c(OC)c3CN1CC2 (configuration not stated)
inactive: S. cerevisiae deletion strains, locus YJR066W, strain TOR1, hits give low values 0.912 | S. cerevisiae deletion strains, locus YKL009W, strain mrt4, hits give low values 0.988 | S. cerevisiae deletion strains, locus YKL068W, hits give low values 0.999 | S. cerevisiae deletion strains, locus YKL085W, strain MDH1 (second series), hits give low values 0.988 | S. cerevisiae deletion strains, locus YKL085W, strain MDH1, hits give low values 0.988 | S. cerevisiae deletion strains, locus YKL160W, strain elf1, hits give low values 1.01 | S. cerevisiae deletion strains, locus YKR001C, strain vps1, hits give low values 1.01 | S. cerevisiae deletion strains, locus YKR026C, strain gcn3, hits give low values 0.979 | S. cerevisiae deletion strains, locus YKR091W, strain srl3, hits give low values 0.98 | S. cerevisiae deletion strains, locus YLL001W, strain dnm1, hits give low values 0.99 | S. cerevisiae deletion strains, locus YLL026W, hits give low values 0.989 | S. cerevisiae deletion strains, locus YLL041C, strain sdh2, hits give low values 0.975 | S. cerevisiae deletion strains, locus YLR027C, strain aat2, hits give low values 0.969 | S. cerevisiae deletion strains, locus YLR039C, strain RIC1, hits give low values 0.979 | S. cerevisiae deletion strains, locus YLR058C, strain SHM2, hits give low values 1.01 | S. cerevisiae deletion strains, locus YLR102C, strain apc9, hits give low values 0.982 | S. cerevisiae deletion strains, locus YLR113W, strain HOG1, hits give low values 0.978 | S. cerevisiae deletion strains, locus YLR221C, strain rsa3, hits give low values 0.985 | S. cerevisiae deletion strains, locus YLR258W, strain gsy2, hits give low values 0.977 | S. cerevisiae deletion strains, locus YLR262C, strain YPT6 (second series), hits give low values 0.957 | S. cerevisiae deletion strains, locus YLR262C, strain YPT6, hits give low values 0.918 | S. cerevisiae deletion strains, locus YLR268W, strain sec22, hits give low values 0.962 | S. cerevisiae deletion strains, locus YLR320W, strain mms22, hits give low values 0.982 | S. cerevisiae deletion strains, locus YLR330W, strain CHS5, hits give low values 1.01 | S. cerevisiae deletion strains, locus YLR342W, strain FKS1 (second series), hits give low values 0.957 | S. cerevisiae deletion strains, locus YLR342W, strain FKS1, hits give low values 0.968 | S. cerevisiae deletion strains, locus YLR357W, strain rsc2, hits give low values 0.994 | S. cerevisiae deletion strains, locus YLR370C, strain arc18, hits give low values 0.971 | S. cerevisiae deletion strains, locus YLR371W, strain rom2, hits give low values 1.01 | S. cerevisiae deletion strains, locus YLR384C, strain iki3, hits give low values 0.988 | S. cerevisiae deletion strains, locus YLR418C, strain cdc73, hits give low values 1.02 | S. cerevisiae deletion strains, locus YML016C, strain PPZ1, hits give low values 0.988 | S. cerevisiae deletion strains, locus YML032C, strain rad52, hits give low values 1.03 | S. cerevisiae deletion strains, locus YML120C, strain ndi1, hits give low values 0.984 | S. cerevisiae deletion strains, locus YML124C, strain tub3, hits give low values 0.987 | S. cerevisiae deletion strains, locus YMR058W, strain fet3, hits give low values 0.984 | S. cerevisiae deletion strains, locus YMR078C, strain ctf18, hits give low values 0.968 | S. cerevisiae deletion strains, locus YMR125W, strain sto1, hits give low values 0.953 | S. cerevisiae deletion strains, locus YMR129W, hits give low values 0.978 | S. cerevisiae deletion strains, locus YMR205C, strain PFK2, hits give low values 0.987 | S. cerevisiae deletion strains, locus YMR223W, strain ubp8, hits give low values 1.01 | S. cerevisiae deletion strains, locus YMR231W, strain pep5, hits give low values 0.966 | S. cerevisiae deletion strains, locus YMR263W, strain SAP30, hits give low values 1 | S. cerevisiae deletion strains, locus YMR307W, strain GAS1, hits give low values 1 | S. cerevisiae deletion strains, locus YNL067W, strain RPL9B, hits give low values 1.02 | S. cerevisiae deletion strains, locus YNL071W, strain lat1, hits give low values 0.974 | S. cerevisiae deletion strains, locus YNL128W, strain TEP1, hits give low values 0.983 | S. cerevisiae deletion strains, locus YNL153C, strain GIM3, hits give low values 1.03 | S. cerevisiae deletion strains, locus YNL183C, strain NPR1, hits give low values 0.93 | S. cerevisiae deletion strains, locus YNL209W, strain ssb2, hits give low values 1.01 | S. cerevisiae deletion strains, locus YNL233W, strain BNI4, hits give low values 1.02 | S. cerevisiae deletion strains, locus YNL248C, strain rpa49, hits give low values 0.961 | S. cerevisiae deletion strains, locus YNL250W, strain rad50, hits give low values 0.968 | S. cerevisiae deletion strains, locus YNL271C, strain bni1, hits give low values 0.976 | S. cerevisiae deletion strains, locus YNL298W, strain CLA4, hits give low values 0.991 | S. cerevisiae deletion strains, locus YNL307C, strain MCK1, hits give low values 1 | S. cerevisiae deletion strains, locus YNL322C, strain KRE1 (second series), hits give low values 0.948 | S. cerevisiae deletion strains, locus YNR049C, strain mso1, hits give low values 0.967 | S. cerevisiae deletion strains, locus YNR052C, strain pop2, hits give low values 0.993 | S. cerevisiae deletion strains, locus YOL012C, strain htz1 0.904 | S. cerevisiae deletion strains, locus YOL147C, strain pex11, hits give low values 0.99 | S. cerevisiae deletion strains, locus YOR001W, strain rrp6, hits give low values 0.957 | S. cerevisiae deletion strains, locus YOR061W, strain CKA2, hits give low values 0.996 | S. cerevisiae deletion strains, locus YOR069W, strain VPS5, hits give low values 0.984 | S. cerevisiae deletion strains, locus YOR070C, strain gyp1, hits give low values 0.984 | S. cerevisiae deletion strains, locus YOR080W, strain dia2, hits give low values 0.971 | S. cerevisiae deletion strains, locus YOR083W, strain WHI5, hits give low values 1.01 | S. cerevisiae deletion strains, locus YOR106W, strain vam3, hits give low values 0.987 | S. cerevisiae deletion strains, locus YOR136W, strain idh2, hits give low values 0.975 | S. cerevisiae deletion strains, locus YOR144C, strain elg1, hits give low values 0.989 | S. cerevisiae deletion strains, locus YOR184W, strain ser1, hits give low values 0.917 | S. cerevisiae deletion strains, locus YOR231W, strain MKK1, hits give low values 0.99 | S. cerevisiae deletion strains, locus YOR265W, strain rbl2, hits give low values 0.961 | S. cerevisiae deletion strains, locus YOR270C, strain vph1, hits give low values 0.94 | S. cerevisiae deletion strains, locus YOR290C, strain snf2, hits give low values 0.994 | S. cerevisiae deletion strains, locus YOR316C, strain cot1, hits give low values 0.99 | S. cerevisiae deletion strains, locus YPL051W, strain arl3, hits give low values 0.997 | S. cerevisiae deletion strains, locus YPL078C, strain atp4, hits give low values 0.981 | S. cerevisiae deletion strains, locus YPL106C, strain sse1, hits give low values 1.02 | S. cerevisiae deletion strains, locus YPL240C, strain hsp82, hits give low values 0.968 | S. cerevisiae deletion strains, locus YPL256C, strain CLN2, hits give low values 1 | S. cerevisiae deletion strains, locus YPR119W, strain clb2, hits give low values 0.994 | S. cerevisiae deletion strains, locus YPR141C, strain kar3, hits give low values 0.982 | S. cerevisiae deletion strains, locus YPR163C, strain tif3, hits give low values 0.989 | S. cerevisiae deletion strains, locus YPR167C, strain met16, hits give low values 0.99 | S. cerevisiae deletion strains, strain wtn01, hits give low values 0.968 | S. cerevisiae strains, strain wild type, hits give low values 1.01
